Each structure is given as a SMILES string. Active and inactive are the calls of the source. The calls were made as follows: active = hit-call score of the fitted dose curve at least 0.9, where 1 is the maximum; inactive = score below 0.9.

The AC50 is the midpoint of the concentration-response curve, whichever way the signal moves.

A short description of this experiment: ATG_AP_1_CIS: Attagene CIS-FACTORIAL HepG2 Assay for human Activator Protein 1 (AP-1) (AID 2282931). Particulars: HepG2 Attagene cis-factorial AP-1 reporter mRNA; actives raise or lower the signal. The protocol: ATG_CIS is a cell-based, multiplexed-readout assay that uses HepG2, a human liver cell line, with measurements taken at 24 hours after chemical dosing in a 24-well plate.ATG_AP_1_CIS is one of 52 assay component(s) measured or calculated from the ATG_CIS assay. It is designed to make measurements of mRNA induction, a form of inducible reporter, as detected with fluorescence intensity signals by Reverse transcription polymerase chain reaction (RT-PCR) and Capillary electrophoresis technology.Data from the assay component ATG_AP_1_CIS was analyzed into 1 assay endpoint. This assay endpoint, ATG_AP_1_CIS, was analyzed with bidirectional fitting relative to DMSO as the negative control and baseline of activity. Using a type of inducible reporter, measures of mRNA for gain or loss-of-signal activity can be used to understand the reporter gene at the transcription factor-level as they relate to the gene FOS and JUN. Furthermore, this assay endpoint can be referred to as a primary readout, because this assay has produced multiple assay endpoints where this one serves a reporter gene function. To generalize the intended target to other relatable targets, this assay endpoint is annotated to the dna binding intended target family, where the subfamily is basic leucine zipper.
Human liver HepG2 cells are transiently transfected with multiple reporter transcription units (MRTUs) in 6-well plates using FuGene 6 reagent (Roche; 3 ml FuGene/1 mg DNA). The MRTU constructs are regulated by a cis-regulating element (promoter). […] A major difference between the CIS and TRANS system is that in CIS activities of endogenous TFs are measured, whereas the TRANS assay evaluates changes in activities of exogenous, chimeric NR-Gal4 proteins. […] At the end of 24 hour incubation, total RNA was isolated using TriZol reagent (Invitrogen). The isolated RNA is then reverse-transcribed using oligo(dT) primer and Mo-MLV reverse transcriptase (Invitrogen) with DNAse I (Ambion) treatment for 30 min. The one-tenth of the produced cDNA was amplified by PCR using Taq DNA polymerase (Invitrogen) and two reporter sequence-specific primers. The PCR products were fluorescently labeled by primer extension with 6-arboxyfluorescein (6-FAM) 5'-labeled reporter sequence-specific primer (2 min at 95 C, 20 s at 68 C and 10 min at 72 C) and these products were digested with 5U of HpaI (New England Biolabs) for 2h at 37 C. The fragments were purified using Qiaquick PCR columns (Qiagen), analyzed on an ABI 3130xL genetic analyzer (Applied Biosystems) with peak positions identified by using a set of X-rhodamine (ROX)-labeled MapMarker1000 molecular weight standards (BioVentures). The raw capillary electrophoresis data was processed using Attagraph software (Attagene).
On to `CC(=O)OCC=C(C)CCC=C(C)CCC=C(C)C`, for which the AC50 was 48.1 µM (active).

Turning to `NC(=O)c1cccnc1`, the outcome was inactive.

Regarding `OCCCO`, the outcome was inactive.

Take `C[N+](C)(C)CCO`: the outcome was inactive.

Consider `CC(C)N(c1ccccc1)C(C)C`, for which the compound was called inactive.

As for `O=C(OCc1ccccc1)c1ccccc1O`, the AC50 is 111 µM (active).

For `CCCCCCCCCC(=O)OCC`, the call was inactive.

As to `C=CC(=O)OCC(CO)(COC(=O)C=C)COC(=O)C=C`, the AC50 is 100 µM (active).

As to `CC(=O)CCc1ccc(O)cc1`, the outcome was inactive.

In the case of `CC(=O)c1ccc(C)cc1`, the result was inactive.

Turning to `CN1CCc2cccc3c2[C@H]1Cc1ccc(O)c(O)c1-3`, the AC50 was 3.75 µM (active).

`CC(C)C(=O)OCC=Cc1ccccc1`: the outcome was inactive.

In the case of `Nc1ccn([C@H]2CC[C@@H](CO)O2)c(=O)n1`, the compound was called inactive.

On to `C=CC(C)(CCC=C(C)C)OC(=O)CC` (stereo not given), for which the compound was classed as inactive.

For the compound `CC(=O)Oc1c(C)c(C)c2c(c1C)CC[C@@](C)(CCC[C@H](C)CCC[C@H](C)CCCC(C)C)O2`, the compound was classed as inactive.

Turning to `CCCCOCCOCCO`, the result was inactive.

Take `C=CC(=O)OCCCCCC`: the outcome was inactive.

For the compound `CC(CO)(CO)[N+](=O)[O-]`, the call was inactive.

Consider `O=C(C=Cc1ccccc1)OCCCc1ccccc1`, for which the result was inactive.

In the case of `COc1ccc2[nH]cc(CCNC(C)=O)c2c1`, the outcome was inactive.

As for `C=C(C)C(=O)OCCC(C)OC(=O)C(=C)C` (stereo not given), the result was inactive.

Take `CC(C)=CCCC(C)=CC(=O)O`: the result was inactive.

In the case of `CC1=CC[C@@H]2C[C@H]1C2(C)C`, the result was inactive.

Take `NC(N)=S`: the call was inactive.

In the case of `CCO[Si](CCC#N)(OCC)OCC`, the outcome was inactive.

With `O=c1cc[nH]cc1`, the compound was classed as inactive.

Regarding `c1ccc(OCCOc2ccccc2)cc1`, the outcome was inactive.

For the compound `C=C(C)C(=O)OCCC[Si](OC)(OC)OC`, the result was inactive.

For `CNC(=C[N+](=O)[O-])NCCSCc1ccc(CN(C)C)o1`, the compound was classed as inactive.

As to `[Cl][Dy]([Cl])[Cl]`, the compound was called inactive.

Consider `C1=COCCC1`, for which the compound was called inactive.

As to `CC(=O)Nc1cc(S(=O)(=O)O)cc2cc(S(=O)(=O)O)c(N=Nc3ccccc3)c(O)c12`, the outcome was inactive.

For `COC(=O)c1cccc(C(=O)OC)c1`, the result was inactive.

`CCCCCCCCCCCCCCCCCC(=O)OCCCCCCCCCCCCCC(C)C`: the call was inactive.

As for `c1coc(CNc2ncnc3nc[nH]c23)c1`, the compound was called inactive.

As to `CCCO[Si](OCCC)(OCCC)OCCC`, the compound was classed as inactive.

For `CC/C=C\CCCCO`, the compound was classed as inactive.

`CC/C(=C(\c1ccccc1)c1ccc(OCCN(C)C)cc1)c1ccccc1`: the result was inactive.

Turning to `CC1=CC[C@@H](C(C)(C)O)CC1`, the compound was called inactive.

For `FC(F)(F)c1ccc(Cl)c(Cl)c1`, the compound was called inactive.

These data come from PubChem BioAssay (EPA / NIEHS).
